How the values were obtained:
Assay in all cases: PBM binding z-score (relative to random genomic background probes); higher = stronger binding; sequences stand for … in GC…GCGATTGACAGCGTAGAATGAAGG
[1] = test system: RARb homodimer (NR concentration 270 nM)
How it was run: (§1)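 The probes on custom Agilent 4×180K protein-binding microarrays were double-stranded, with 34-nt variable regions bearing direct-repeat seeds, single-nucleotide variants, half-site ablations and random human genomic background sequences. Incubation lasted 1 h with ligand-free nuclear receptor dimers in PBS pH 7.4, 2% milk, 0.02% Triton X-100, 1 mM DTT, 0.2 mg/mL BSA and 0.4 mg/ml salmon testes DNA. Antibodies against each partner (one per run) detected bound dimers, and fluorescence scans were regression-normalized. Binding z-scores take the random background probes as reference.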

[2] = test system: RARg:RXRa (NR concentration 270 nM, RXRa partner concentration 90 nM)
How it was run: as §1

[3] = test system: RARg homodimer (NR concentration 270 nM)
How it was run: as §1

[4] = test system: RXRa DBDmut IVT, anti-RXR (DBD mutation: RXRa K156A/R161A, NR concentration 90 nM)
How it was run: as §1

[5] = test system: RXRa homodimer (NR concentration 180 nM)
How it was run: as §1

[6] = test system: THRa:RXRa (NR concentration 90 nM, RXRa partner concentration 90 nM)
How it was run: as §1

[7] = test system: THRa homodimer (NR concentration 90 nM)
How it was run: as §1

[8] = test system: VDR:RXRa (NR concentration 270 nM, RXRa partner concentration 90 nM)
How it was run: as §1

[9] = test system: VDR homodimer (NR concentration 270 nM)
How it was run: as §1

| Sequence | PBM binding z-score [1] | PBM binding z-score [2] | PBM binding z-score [3] | PBM binding z-score [4] | PBM binding z-score [5] | PBM binding z-score [6] | PBM binding z-score [7] | PBM binding z-score [8] | PBM binding z-score [9] |
| --- | --- | --- | --- | --- | --- | --- | --- | --- | --- |
| TAGCCTAGGTAATTGGGCCAGTATAGTACGCATC | -0.403 | -0.17 | -0.133 | -1.07 | -0.301 | -0.106 | -0.68 | -0.627 | -0.642 |
| CCGACTGGGGCAAAAAGGTTACCATACCATCCGG | 2.34 | 1.8 | 1.6 | -0.333 | 1.7 | 1.21 | 0.0277 | 1.28 | 0.374 |
| ATACCAAGGTGATCGTGAGGTCGTTGTTACTAAC | 1.7 | 1.78 | 0.637 | 0.951 | 1.21 | 3.27 | 2.64 | 3.18 | 3.22 |
| AGTCAAAGTTCAGGACGAGGTAACGTCAAGCACG | 3.13 | 4.98 | 4.9 | 2.71 | 3.29 | 3.98 | 1.52 | 3.07 | 2.33 |
| CCTATTAGTTGACCAGAAGGGCAACCGAAGCTCG | 1.88 | 1.45 | 0.985 | 0.633 | 0.786 | 0.606 | 0.383 | 0.596 | 0.595 |
| AGAATGAGGTTTTTAAGATCAGGGAATTGCGGTC | -0.159 | -0.0419 | -0.355 | 0.351 | 0.0313 | 0.216 | -0.0732 | -0.0674 | -0.068 |
| ATATGTAGGTTAAGGGTCATTAAGGTTGGTTCGC | 4.07 | 4.66 | 3.54 | 1.78 | 5.92 | 3.48 | 1.58 | 6.19 | 3.96 |
| CCGACTGGGGCAGAAAAGTTACCATACCATCCGG | -0.232 | -0.197 | 0.109 | -0.438 | -0.0105 | -0.43 | -0.509 | -0.576 | -0.39 |
| AGAATGAGGTTATTAAGAGCAGGGAATTGCGGTC | 1.16 | 1.1 | 0.698 | 2.01 | 1.48 | 2.14 | 0.798 | – | 1.21 |
| ATCTCTAGGTAACCAAGTTCAGTGTATGCCGAAC | 1.47 | 0.771 | 0.637 | 0.982 | 0.429 | 1.48 | 0.867 | 3.91 | 2.85 |
| ATATGTAGGTTCTCGGGTCATTCAGTTTGCGCAT | 2.61 | 2.47 | 1.7 | 2.28 | 2.88 | 3.46 | 3.29 | 5.04 | 4.65 |
| TCTTGTTGGTCAAAGGTCACACACTCGAAATGCG | 5.33 | 7.36 | 6.57 | 2.02 | 8.27 | 4.21 | 2.56 | 5.23 | 3.06 |
| TCTTGTAGAACAGCAGGTTAAGAAAGCTGGCCAA | -0.365 | -0.24 | -0.558 | 0.506 | 0.0431 | -0.111 | -1.15 | 0.0158 | -0.882 |
| ATCTCTAGGTAACCAAGTTCATTGAATGCCGAAC | 2.07 | 1.42 | 1.35 | 2.39 | 1.29 | 2.2 | 1.25 | 5.68 | 5.53 |
| TCTTGTAGATCAACAGGAGGTTAAGGAAGATCGA | 0.564 | 0.698 | 0.308 | 0.0925 | 0.861 | 0.777 | -0.373 | – | -0.358 |
| TCTAGTTTGTCACGGAGGTCACACACGACGGGTA | 4.23 | 4.3 | 4.16 | 1.65 | 4.54 | 3.6 | 2.96 | – | 3.15 |

— the supplement of paper PMC6555819
